Myeloid diff 2 = induction of myeloid progenitor differentiation, primary screen, cell-based, flow cytometry, MLPCN library; ER-HoxA9 myeloid progenitors, lysozyme-GFP differentiation; calls only at 10 µM; AID 624256, 2012; 1% of 360,000 active;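 active means normalized GFP-positive differentiation at or above the plate's own cutoff, the solvent-only control mean plus 3 SD; inconclusive means no clear call, values can overlap the other calls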;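 further: cells exposed to compound for four days before flow analysis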
Vif imaging = HIV Vif self-association inhibitors, primary screen, imaging, HEK293T, single point. 0.35% of 340,000 active. inhibition, % at 7.49 µM. HEK293T cells, Vif self-association by quenched fluorescence, 24 h; in the data active means inhibition above about 50%, passing the limit was not always enough; inconclusive means no clear call, values can overlap the other calls; inactive means below about 31%
N-glyco inh = increase of ERlucT glycosylation luciferase signal, primary screen, N-linked glycosylation inhibitor project, D54 ERlucT cells, luminescence, set 2; 0.23% of 360,000 active; reporter increase, % at 12.5 µM; D54 ERlucT glycosylation luciferase reporter, 24 h; percent of 100 nM tunicamycin response;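 active means mean luciferase reporter signal, scaled so untreated is 0 and the glycosylation-blocking control 100, at or above a set limit in every replicate; inconclusive means mean reaches the limit but not every replicate does; inactive means mean below the limit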;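 further: luciferase carries N-glycosylation sites so blocking glycosylation raises the light; 0% = median of neutral control wells and 100% = median of 100 nM tunicamycin wells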
RAD54 branch = inhibitors of human RAD54 branch migration, primary screen, biochemical, fluorescence, single point. AID 602329, 2012. RAD54 Holliday junction branch migration, FAM/BHQ fluorescence. inhibition, % at 10.4 µM. 0.14% of 360,000 active;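 active means mean normalized replicate activity at least 40 and at least half of replicates scoring 40 or more; inconclusive means only one of the two criteria met; inactive means mean below 40 and under half of replicates reaching 40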;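 further: 0% = median of neutral control wells and 100% = median of positive control wells; inhibitors cause a drop in the FAM fluorescence signal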
ABCB6 inh 2 = ABCB6 transporter inhibitors, primary screen, K562-ABCB6 cells, flow cytometry, MLPCN library; K562-ABCB6 porphyrin accumulation, 1 h; active compounds read low; fluorescence ratio to DMSO, % at 10 µM; 0.19% of 360,000 active; AID 602162, 2011;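 active means fluorescence ratio to DMSO below 75%, the collection mean minus 3 SD; inconclusive means too few cells collected in the well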;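 further: signal is porphyrin accumulated inside mitochondria; 100% equals median channel fluorescence of DMSO control wells; lower ratio means ABCB6 inhibition with less porphyrin fluorescence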
Target sequence (Q9NP58 whole entry, looked up): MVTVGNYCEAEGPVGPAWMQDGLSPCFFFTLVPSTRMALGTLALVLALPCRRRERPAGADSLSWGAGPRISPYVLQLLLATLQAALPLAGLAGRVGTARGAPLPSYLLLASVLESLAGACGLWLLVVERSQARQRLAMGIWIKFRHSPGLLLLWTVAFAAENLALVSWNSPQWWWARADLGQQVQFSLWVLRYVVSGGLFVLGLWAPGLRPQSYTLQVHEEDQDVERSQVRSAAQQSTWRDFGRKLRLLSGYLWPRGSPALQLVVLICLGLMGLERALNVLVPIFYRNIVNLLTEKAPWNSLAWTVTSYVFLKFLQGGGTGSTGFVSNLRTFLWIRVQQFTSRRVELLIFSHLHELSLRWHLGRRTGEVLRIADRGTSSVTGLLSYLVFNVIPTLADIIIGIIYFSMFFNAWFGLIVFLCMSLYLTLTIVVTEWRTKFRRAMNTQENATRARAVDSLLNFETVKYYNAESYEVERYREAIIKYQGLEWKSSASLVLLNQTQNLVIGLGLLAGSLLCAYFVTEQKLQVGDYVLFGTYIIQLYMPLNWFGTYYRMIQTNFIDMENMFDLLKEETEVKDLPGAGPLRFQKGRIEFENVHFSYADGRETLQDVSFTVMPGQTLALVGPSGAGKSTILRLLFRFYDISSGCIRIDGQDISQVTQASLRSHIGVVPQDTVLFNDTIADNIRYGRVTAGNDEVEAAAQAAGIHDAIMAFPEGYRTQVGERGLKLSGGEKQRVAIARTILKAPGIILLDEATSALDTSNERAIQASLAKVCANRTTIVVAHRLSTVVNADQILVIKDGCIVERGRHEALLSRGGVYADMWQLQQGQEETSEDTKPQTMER
Myeloid diff = inducers of myeloid progenitor differentiation, confirmation, cell-based, GFP/Mac1 flow cytometry, cherry pick 01; shares compounds with Myeloid diff 2; ER-HoxA9 myeloid progenitors, GFP/Mac1 double-positive flow; calls only; 2% of 2,300 active; AID 651706, 2012;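 active means share of green or green-and-red cells above 9 and 9% in run 1 or 4 and 3% in run 2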
GFP autofluor = flagged as fluorescent in myeloid differentiation counter-screen | shares compounds with Myeloid diff 2 | ER-HoxA9 myeloid progenitors, no estrogen, GFP autofluorescence flow cytometry; vehicle wells 0%, positive control 100% | fluorescence response, % (no concentration beside the values) | 7.4% of 2,300 active | AID 651707;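 active means over 5% cells positive for green fluorescent reporter, or over 2% positive for both it and APC stain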;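 further: range taken on the double positive population between DMSO and positive control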
Active calls of the source: *; i = inactive; ? = inconclusive; nt = no result given; + = active, no number. Hits are enriched below; roughly 1.6% of the tested compounds scored in any of these assays.

SMILES	Myeloid diff 2	Vif imaging	N-glyco inh	RAD54 branch	ABCB6 inh 2	Myeloid diff	GFP autofluor
N=c1c(S(=O)(=O)c2ccc(Br)cc2)cc2c(=O)n3ccccc3nc2n1C1CCCC1	i	-3	-3	-5	105	nt	nt
N=C1C(c2nc3ccccc3s2)=C(O)CN1Cc1ccco1	+	-15	0	-5	108	i	0
O=C(O)CCNS(=O)(=O)c1ccc(Oc2ccccc2)cc1	i	3	0	-3	100	i	0
CCCCCCC1CCC(C(=O)Nn2c(C)nc3ccccc3c2=O)CC1 (stereo unspecified)	i	1	3	1	100	i	0
O=[N+]([O-])c1ccc(C[n+]2cccc3c4ccccc4ccc32)cc1	i	-14	3	nt	114	+	0
Cc1cccc(CNc2ncc(-c3cccc([N+](=O)[O-])c3)n2C)c1	i	-1	4	nt	498	i	0
Oc1[nH]c2ccccc2c1/C=N/c1nccs1	i	-7	6	2	119	i	2
Cc1cc(-c2cccs2)c2c(n1)sc1c(=O)[nH]c(=O)[nH]c12	i	4	8	12	97	i	36*
Cc1cccc(C)c1-n1nnnc1S(=O)(=O)Cc1ccccc1Cl	i	-2	-1	nt	105	i	0
Cc1ccc(NS(=O)(=O)c2ccc(Cl)c(C(=O)Nc3ccccc3-c3nc4ccccc4[nH]3)c2)cc1C	i	2	-3	nt	94	i	0
Cc1nn(C)c(N)c1[N+](=O)[O-]	i	0	2	nt	101	nt	nt
COCCCNC(=O)Cn1nnc(-c2ccc(NC(=O)c3ccc(F)cc3)cc2)n1	i	-3	-2	10	102	i	0
O=c1oc2ccccc2c(Nc2ccccc2O)c1[N+](=O)[O-]	+	-3	-1	nt	94	i	0
COc1ccccc1N1CCN(S(=O)(=O)CC23CCC(CC2=O)C3(C)C)CC1 (stereo unspecified)	i	10	1	2	99	i	0
COc1cc(/C=C2\CC/C(=C\c3cc(OC)c(OC)c(OC)c3)C2=O)cc(OC)c1OC	+	nt	3	nt	108	i	0
C[C@H](O)[C@@H]1CN2CCc3c([nH]c4ccccc34)[C@@H]2C[C@@H]1N(C)C(=S)NCCc1ccccc1	+	4	9	-381	i	i	2
O=C(C[C@H]1C=C[C@H](NC(=O)Nc2ccc(C(F)(F)F)cc2)[C@H](CO)O1)NCCN1CCCC1	nt	nt	nt	2	nt	nt	nt
CC(C)(C)c1cc(Cl)c(O)c(NC(=S)NC(=O)c2cccnc2)c1	+	2	-2	nt	107	i	0
O=C(NCc1ccco1)c1ccc2c(c1)N(Cc1ccccc1)CCS2	i	2	0	nt	101	i	1
CO[C@@H](CN(C)C(=O)c1cnccn1)[C@@H](C)CN([C@H](C)CO)S(=O)(=O)c1ccc(C)cc1	nt	nt	nt	-2	nt	nt	nt
CC(C)(C)C(=O)/C=C1\SCC(=O)N1CC(=O)N1CCN(c2ccccc2)CC1	i	6	1	5	104	i	1
Cn1c(=O)c2cc(NC(=O)NCc3ccc(F)cc3)ccc2n1C/C=C/c1ccccc1	+	nt	5	-2	102	+	0
Cc1ccc(OCCOC(=O)c2cc(S(=O)(=O)N3CCCCC3)ccc2N2CCOCC2)cc1	+	-13	-4	1	88	i	0
O=C(CCN1CCN(c2ccccc2)CC1)Nc1ccccc1F	i	-1	-1	nt	103	i	0
N#Cc1c(N)n(-c2ccccc2N)c2nc3ccccc3nc12	i	1	8	nt	103	nt	nt
SMILES	Myeloid diff 2	Vif imaging	N-glyco inh	RAD54 branch	ABCB6 inh 2	Myeloid diff	GFP autofluor
COC(=O)CSc1nc(C)cc(C(F)(F)F)c1C#N	i	3	2	-1	104	nt	nt
Cc1cc(NC(=O)CN2CCC(n3nnc4cc(C(F)(F)F)ccc43)CC2)no1	+	-5	2	0	86	i	0
COc1cccc(C(=O)Nc2ccncc2)c1OC	i	-13	3	2	97	nt	nt
Cn1c(Cn2cnc(Cl)c2Cl)nc2ccccc21	i	-7	2	0	100	i	1
COCc1cn(CC[C@H]2CC[C@@H](NC(=O)Nc3ccc(Cl)cc3)[C@@H](CO)O2)nn1	nt	nt	nt	-3	nt	nt	nt
CCN(CC(=O)NCc1ccc(Cl)cc1)C(=O)CCC(=O)c1ccc(F)cc1	+	nt	11	nt	97	i	0
Nc1ncn([C@@H]2O[C@H](CO)[C@@H](O)[C@H]2O)c(=O)n1	i	-5	3	7	103	i	5.0*
Cn1cccc1CN1CCC[C@]2(N[C@H](c3ccccc3)[C@@H]3C(=O)N(Cc4ccccc4)C(=O)[C@@H]32)C1=O	i	-6	1	0	97	nt	nt
Cc1ccc(C(=O)Nc2nnc(-c3ccco3)o2)cc1	i	10	-10	12	95	nt	nt
O=[N+]([O-])c1ccc(O)c(CN2CCCCCC2)c1	i	2	5	-2	101	i	0
CC(=O)N(C)C[C@@H]1Oc2cc(C#Cc3ccc(F)cc3)ccc2S(=O)(=O)N([C@@H](C)CO)C[C@H]1C	nt	nt	nt	3	nt	nt	nt
C[C@H]1CCCCO[C@H](CN(C)S(=O)(=O)c2ccc(Cl)cc2)[C@@H](C)CN([C@@H](C)CO)C(=O)c2cc(NC(=O)c3ccccc3)ccc2O1	nt	nt	nt	4	nt	nt	nt
COc1cccc(-c2cnc3c(c2)C(=O)N([C@@H](C)CO)C[C@H](C)[C@H](CN(C)Cc2ccncc2)O3)c1	nt	nt	nt	0	nt	nt	nt
CCNC(=S)N/N=C/c1sc(N2CCCCC2)nc1-c1cccs1	i	69*	-4	nt	131	i	0
C[C@@H]1CN([C@@H](C)CO)C(=O)Cc2cc(NS(C)(=O)=O)ccc2O[C@H]1CN(C)C(=O)Nc1ccc2c(c1)OCO2	nt	nt	nt	-1	nt	nt	nt
CCOC(=O)C1CCN(CCC(=O)Nc2ccccc2Cl)CC1	i	-2	0	0	97	i	0
Cc1ccc(C(=O)COC(=O)[C@@H](NC(=O)c2ccco2)C(C)C)s1	+	-3	0	-3	101	i	0
